Laboratory results: the supplement of paper PMC10849652
About 8,800 targets were measured; listed, in parts, are those with a hit and a random draw of the rest. About 0.5% of all pairs of compound and target were hits. Values without a mark were called inactive.

The targets below were run with CC1=C2C(=CC=C1)N=C(N(C2=O)C3=CC=CC=C3C)CN4C=NC5=C(N=CN=C54)N (assay: log2 fold change, soluble protein after heating vs DMSO (PISA); higher = thermal stabilisation; K562 lysate, 10 uM; active = over 0.2 and 3.5 SD of the protein, either way, in both replicates (recomputed)).
Outline: (§1)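 Log-two fold change in thermal stability relative to solvent controls is reported from duplicates. For each sample, crude K562 extract from dounce-homogenised pellets in PBS pH 7.4 with 1 mM MgCl2, at 1 mg/mL protein, was treated with 10 μM compound for 30 min. Aliquots heated for 3 min across 48°C-58°C were pooled, brought to 0.5% NP-40 at 4°C and cleared at 21,000xg for 90 min. The supernatant was quantified by TMTpro 16plex LC-MS/MS with channel sums equalised.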

UniProt Q92538, sequence (Q92538 whole entry, looked up): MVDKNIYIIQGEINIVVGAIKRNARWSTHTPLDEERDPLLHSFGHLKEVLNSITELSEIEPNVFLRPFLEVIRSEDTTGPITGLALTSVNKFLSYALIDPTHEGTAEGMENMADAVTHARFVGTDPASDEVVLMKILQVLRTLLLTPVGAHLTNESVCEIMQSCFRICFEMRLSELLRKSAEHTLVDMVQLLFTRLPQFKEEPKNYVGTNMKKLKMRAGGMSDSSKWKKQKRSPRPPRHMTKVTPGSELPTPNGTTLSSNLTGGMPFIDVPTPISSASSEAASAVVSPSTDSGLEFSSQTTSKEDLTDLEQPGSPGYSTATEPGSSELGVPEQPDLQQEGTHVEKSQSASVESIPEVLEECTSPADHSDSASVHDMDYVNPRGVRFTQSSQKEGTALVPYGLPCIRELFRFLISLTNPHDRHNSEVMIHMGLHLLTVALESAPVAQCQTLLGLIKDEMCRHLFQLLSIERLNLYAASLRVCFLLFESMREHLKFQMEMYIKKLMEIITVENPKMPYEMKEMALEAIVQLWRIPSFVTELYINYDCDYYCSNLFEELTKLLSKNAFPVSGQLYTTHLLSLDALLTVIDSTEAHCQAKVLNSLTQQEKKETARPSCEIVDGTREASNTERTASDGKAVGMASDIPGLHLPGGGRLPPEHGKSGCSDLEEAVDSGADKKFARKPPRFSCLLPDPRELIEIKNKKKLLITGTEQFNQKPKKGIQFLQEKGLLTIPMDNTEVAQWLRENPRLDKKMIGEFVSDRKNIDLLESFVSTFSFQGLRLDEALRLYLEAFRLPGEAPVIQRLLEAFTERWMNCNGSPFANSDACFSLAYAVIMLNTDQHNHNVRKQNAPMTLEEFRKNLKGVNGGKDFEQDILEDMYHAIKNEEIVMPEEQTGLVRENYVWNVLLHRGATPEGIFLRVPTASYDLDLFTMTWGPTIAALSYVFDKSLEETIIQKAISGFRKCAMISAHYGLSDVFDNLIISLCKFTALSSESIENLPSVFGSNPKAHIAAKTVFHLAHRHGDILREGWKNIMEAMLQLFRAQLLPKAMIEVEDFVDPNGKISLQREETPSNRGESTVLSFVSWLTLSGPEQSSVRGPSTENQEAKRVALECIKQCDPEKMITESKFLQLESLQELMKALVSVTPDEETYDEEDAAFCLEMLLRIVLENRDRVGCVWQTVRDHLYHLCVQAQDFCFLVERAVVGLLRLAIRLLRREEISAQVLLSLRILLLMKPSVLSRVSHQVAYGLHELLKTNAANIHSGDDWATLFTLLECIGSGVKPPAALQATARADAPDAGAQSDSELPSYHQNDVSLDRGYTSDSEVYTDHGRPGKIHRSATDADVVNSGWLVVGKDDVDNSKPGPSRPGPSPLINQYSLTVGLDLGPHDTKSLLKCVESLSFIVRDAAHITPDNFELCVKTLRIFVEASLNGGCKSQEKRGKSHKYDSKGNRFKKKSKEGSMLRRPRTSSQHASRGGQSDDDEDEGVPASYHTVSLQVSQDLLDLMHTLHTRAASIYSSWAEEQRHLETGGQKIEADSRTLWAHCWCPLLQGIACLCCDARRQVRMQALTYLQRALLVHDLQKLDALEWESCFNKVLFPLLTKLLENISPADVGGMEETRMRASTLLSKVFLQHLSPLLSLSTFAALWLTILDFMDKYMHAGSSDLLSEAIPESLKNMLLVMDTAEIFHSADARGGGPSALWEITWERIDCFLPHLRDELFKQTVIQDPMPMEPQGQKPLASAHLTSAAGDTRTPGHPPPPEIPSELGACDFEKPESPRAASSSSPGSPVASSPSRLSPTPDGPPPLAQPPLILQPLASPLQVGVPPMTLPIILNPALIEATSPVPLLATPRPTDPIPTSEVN
UniProt Q9NPA8, sequence (Q9NPA8 whole entry, looked up): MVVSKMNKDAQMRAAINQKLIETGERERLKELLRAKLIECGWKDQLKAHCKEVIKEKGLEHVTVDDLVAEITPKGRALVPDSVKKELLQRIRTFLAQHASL
UniProt Q13144, sequence (Q13144 whole entry, looked up): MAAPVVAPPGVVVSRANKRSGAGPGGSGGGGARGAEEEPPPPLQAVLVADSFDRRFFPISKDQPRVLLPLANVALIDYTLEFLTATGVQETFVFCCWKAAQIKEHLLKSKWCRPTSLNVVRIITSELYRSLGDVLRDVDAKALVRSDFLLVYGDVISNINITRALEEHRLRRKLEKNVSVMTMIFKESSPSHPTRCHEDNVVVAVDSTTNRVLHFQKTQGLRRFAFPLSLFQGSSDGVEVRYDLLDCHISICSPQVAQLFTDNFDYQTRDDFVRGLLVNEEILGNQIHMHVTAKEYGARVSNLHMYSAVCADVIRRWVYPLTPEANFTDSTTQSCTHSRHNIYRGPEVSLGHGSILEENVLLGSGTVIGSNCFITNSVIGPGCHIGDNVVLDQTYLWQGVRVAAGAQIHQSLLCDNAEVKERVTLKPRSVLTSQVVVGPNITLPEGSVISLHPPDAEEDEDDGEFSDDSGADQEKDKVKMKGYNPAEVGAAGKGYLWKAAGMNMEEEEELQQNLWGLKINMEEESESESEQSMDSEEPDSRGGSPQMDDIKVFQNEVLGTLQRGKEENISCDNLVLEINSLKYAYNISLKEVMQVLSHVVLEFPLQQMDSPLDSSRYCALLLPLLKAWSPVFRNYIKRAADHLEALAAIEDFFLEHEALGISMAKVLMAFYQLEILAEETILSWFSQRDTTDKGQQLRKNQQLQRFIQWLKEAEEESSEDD
UniProt O43427, sequence (O43427 whole entry, looked up): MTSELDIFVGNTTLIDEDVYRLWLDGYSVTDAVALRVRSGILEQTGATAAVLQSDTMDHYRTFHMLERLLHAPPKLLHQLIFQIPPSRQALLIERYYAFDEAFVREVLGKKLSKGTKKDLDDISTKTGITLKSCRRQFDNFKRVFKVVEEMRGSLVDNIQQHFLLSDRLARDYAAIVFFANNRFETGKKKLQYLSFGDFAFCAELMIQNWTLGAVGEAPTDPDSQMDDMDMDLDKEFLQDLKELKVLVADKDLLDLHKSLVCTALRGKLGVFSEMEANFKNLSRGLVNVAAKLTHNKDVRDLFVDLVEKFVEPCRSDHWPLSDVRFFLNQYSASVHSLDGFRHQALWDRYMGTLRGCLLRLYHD
UniProt O15117, sequence (O15117 whole entry, looked up): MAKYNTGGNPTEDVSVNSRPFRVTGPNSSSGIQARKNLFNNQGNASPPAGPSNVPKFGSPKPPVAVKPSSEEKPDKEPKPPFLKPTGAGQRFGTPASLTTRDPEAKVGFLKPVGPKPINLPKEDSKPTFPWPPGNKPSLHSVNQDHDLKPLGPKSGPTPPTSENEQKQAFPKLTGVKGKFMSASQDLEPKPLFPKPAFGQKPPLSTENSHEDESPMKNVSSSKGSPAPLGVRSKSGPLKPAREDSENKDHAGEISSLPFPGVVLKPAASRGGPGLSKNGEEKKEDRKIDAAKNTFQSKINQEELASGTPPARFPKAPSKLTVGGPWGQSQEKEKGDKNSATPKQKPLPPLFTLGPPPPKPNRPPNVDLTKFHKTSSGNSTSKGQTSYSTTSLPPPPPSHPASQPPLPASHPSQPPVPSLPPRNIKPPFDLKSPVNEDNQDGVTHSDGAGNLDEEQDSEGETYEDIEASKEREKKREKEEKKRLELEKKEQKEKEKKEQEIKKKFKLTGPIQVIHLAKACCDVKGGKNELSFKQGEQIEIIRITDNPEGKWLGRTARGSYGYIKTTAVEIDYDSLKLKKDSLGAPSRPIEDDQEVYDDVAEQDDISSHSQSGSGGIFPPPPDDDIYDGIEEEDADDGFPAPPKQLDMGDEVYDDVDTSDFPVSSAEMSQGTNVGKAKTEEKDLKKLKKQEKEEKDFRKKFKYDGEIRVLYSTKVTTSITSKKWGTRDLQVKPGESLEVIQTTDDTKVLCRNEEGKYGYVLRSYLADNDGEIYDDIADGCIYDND
UniProt Q9UJY4, sequence (Q9UJY4 whole entry, looked up): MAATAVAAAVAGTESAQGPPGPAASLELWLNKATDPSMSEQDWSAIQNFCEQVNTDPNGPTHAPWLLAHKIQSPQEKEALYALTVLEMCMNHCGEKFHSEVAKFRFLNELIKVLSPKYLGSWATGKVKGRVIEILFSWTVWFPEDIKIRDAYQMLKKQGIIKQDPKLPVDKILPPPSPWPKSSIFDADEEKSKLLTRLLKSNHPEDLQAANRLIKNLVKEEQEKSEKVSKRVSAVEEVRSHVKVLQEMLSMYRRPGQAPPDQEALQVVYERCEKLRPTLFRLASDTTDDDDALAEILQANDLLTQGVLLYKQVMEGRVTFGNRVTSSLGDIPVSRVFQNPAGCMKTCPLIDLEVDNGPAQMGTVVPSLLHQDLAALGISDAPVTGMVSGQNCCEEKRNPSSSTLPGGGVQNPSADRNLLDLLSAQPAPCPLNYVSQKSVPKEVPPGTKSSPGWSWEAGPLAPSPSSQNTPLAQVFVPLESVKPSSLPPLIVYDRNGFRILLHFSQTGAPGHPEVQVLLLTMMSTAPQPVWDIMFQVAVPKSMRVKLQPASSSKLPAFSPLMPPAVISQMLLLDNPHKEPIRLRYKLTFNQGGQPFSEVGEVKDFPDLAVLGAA
UniProt Q8N5C7, sequence (Q8N5C7 whole entry, looked up): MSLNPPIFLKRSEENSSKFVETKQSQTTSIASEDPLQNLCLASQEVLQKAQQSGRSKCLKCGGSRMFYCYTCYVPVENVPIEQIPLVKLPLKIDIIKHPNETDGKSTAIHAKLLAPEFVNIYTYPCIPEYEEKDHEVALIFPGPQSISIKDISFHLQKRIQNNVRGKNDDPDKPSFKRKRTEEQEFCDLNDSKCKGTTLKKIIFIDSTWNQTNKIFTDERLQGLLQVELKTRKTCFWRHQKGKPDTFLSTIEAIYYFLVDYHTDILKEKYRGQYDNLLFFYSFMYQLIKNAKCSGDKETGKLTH
UniProt Q9NPA0, sequence (Q9NPA0 whole entry, looked up): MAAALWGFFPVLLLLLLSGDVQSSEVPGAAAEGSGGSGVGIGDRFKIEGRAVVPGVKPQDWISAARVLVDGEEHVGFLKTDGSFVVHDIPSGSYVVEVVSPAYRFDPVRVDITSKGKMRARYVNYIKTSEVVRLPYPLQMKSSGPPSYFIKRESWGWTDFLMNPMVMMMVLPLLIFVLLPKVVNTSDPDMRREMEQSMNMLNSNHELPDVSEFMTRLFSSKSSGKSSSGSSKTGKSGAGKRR

Row | Target | log2 fold change
1 | GAPVD1 isoform 6 (UniProt Q14C86) | 0.002
2 | ENGASE (UniProt Q8NFI3) | 0.038
3 | EGLN1 (UniProt Q9GZT9) | -0.01
4 | EDC4 (UniProt Q6P2E9) | 0.027
5 | EMC7 (UniProt Q9NPA0) | 0.024
6 | FNTB (UniProt P49356) | 0.015
7 | ERAL1 (UniProt O75616) | 0.007
8 | ERLIN2 (UniProt O94905) | 0.016
9 | EEF1A1P5 (UniProt Q5VTE0) | 0.004
10 | EIF2B4 (UniProt Q9UI10) | -0.005
11 | FIBP (UniProt O43427) | -0.044

What follows are targets tested with Cc1sc2c(c1C)C(c1ccc(Cl)cc1)=N[C@@H](CC(=O)OC(C)(C)C)c1nnc(C)n1-2 in the same assay as above.
Outline: as §1

Row | Target | log2 fold change
12 | ENY2 (UniProt Q9NPA8) | 0.117
13 | DTYMK (UniProt P23919) | -0.096
14 | GALNT2 (UniProt Q10471) | 0.004
15 | EPB41 (UniProt P11171) | 0.027
16 | GATAD2A isoform 3 (UniProt Q86YP4) | -0.015
17 | FYB1 isoform 3 (UniProt O15117) | 0.008
18 | EIF2B5 (UniProt Q13144) | 0.023
19 | GBF1 (UniProt Q92538) | 0.016
20 | GGA2 (UniProt Q9UJY4) | 0.062
21 | DTWD1 (UniProt Q8N5C7) | 0.039
22 | GGT7 (UniProt Q9UJ14) | -0.015
23 | ERI1 (UniProt Q8IV48) | -0.015
